ChEMBL document CHEMBL4513141, “CO-ADD screening of NIH (USA) - Clinical Collection” (2021)
Entries with a potency or affinity are not part of this list.

test system: Klebsiella pneumoniae; settings: Concentration 20 uM; ASSAY_TEST Inhibition of Bacterial Growth; detection method Absorption (OD600); MEDIA CAMHB; plate type 384well; NBS; CORNING #3640; time 18 hr

| SMILES | Inhibition |
| --- | --- |
| Cl.FC(F)(F)c1cccc(N2CCNCC2)c1 [N- (3-TRIFLUOROMETHYLPHENYL)PIPERAZINE HYDROCHLORIDE (TFMPP)] | 6.51% |
| Cl.O=C1CC2(CCCC2)CC(=O)N1CCCCN1CCN(c2ncccn2)CC1 [BUSPIRONE HYDROCHLORIDE] | 10.99% |
| Cl.Oc1ccc2c3c1OC1C(O)CC[C@@]4(O)[C@@H](C2)N(CC2CCC2)CC[C@]314 (stereo partly drawn) | 8.11% |
| CC(C)c1cccc(C(C)C)c1O [PROPOFOL] | 12.14% |
| O.O=P1(N(CCCl)CCCl)NCCCO1 (stereo not drawn) [CYCLOPHOSPHAMIDE] | 7.22% |
| CCC(COC(=O)c1cc(OC)c(OC)c(OC)c1)(c1ccccc1)N(C)C.O=C(O)/C=C\C(=O)O (stereo not drawn) | 22.71% |
| Cc1ncc2n1-c1ccc(Cl)cc1C(c1ccccc1F)=NC2.Cl [MIDAZOLAM HYDROCHLORIDE] | 2.84% |
| CCOC(=O)C1=C(COCCN)NC(C)=C(C(=O)OC)C1c1ccccc1Cl (stereo not drawn) [AMLODIPINE] | 0.34% |
| Cc1ccnc2c1NC(=O)c1cccnc1N2C1CC1 [NEVIRAPINE] | 10.08% |
| CC(=O)CC(c1ccccc1)c1c([O-])c2ccccc2oc1=O.[Na+] (stereo not drawn) [WARFARIN SODIUM] | 4.09% |
| CN1C(=O)CN=C(c2ccccc2)c2cc(Cl)ccc21 [DIAZEPAM] | 10.3% |
| Br.COc1ccc2c3c1O[C@H]1C[C@@H](O)C=C[C@@]31CCN(C)C2 [GALANTAMINE HYDROBROMIDE] | 16.19% |
| COc1cc(N)c(Cl)cc1C(=O)NC1CN2CCC1CC2.Cl.O (stereo not drawn) [ZACOPRIDE HYDROCHLORIDE] | -4% |
